Results on 51 compounds are retold here after PubChem BioAssay AID588342 (National Center for Advancing Translational Sciences (NCATS), 2011).

The campaign covered roughly 360,000 compounds. About 25,000 (6.9%) were called active. Another 9% or so got no clear call; they are omitted. Calls come from the whole dose curve; as a rule, active = well fitted inhibition curve with a large enough effect; inconclusive = small, poorly fitted or top-dose-only effect; inactive = flat fitted curve, though single readings scatter. Shown is part of a subset that was picked to be rich in actives. Where a call stands in place of a potency, no number is given.

For the assay, the target named is Luciferin 4-monooxygenase (Photinus pyralis) (UniProt P08659). The experiment in a line: qHTS profiling assay for firefly luciferase inhibitor/activator using purifed enzyme and Km concentrations of substrates (counterscreen for miR-21 project). Note: nearly all actives have a fitted effect of over 55% in size. Conditions: purified FLuc, luminescence inhibition; series mostly up to 57.5 µM. The source says: MLPCN Grant: 1 R21 NS059478-01 (miR-21 grant) Assay Provider: NCGC NCGC Assay Overview: Firefly (Photinus pyralis) luciferase is one of the most commonly used transcriptional reporters for a number of reasons. It is considered one of the more dynamically responsive reporters -that is, responsive to changes in reporter transcription - as it requires no post-translational modifications and is enzymatically active directly after protein synthesis (Wood, 1998). Additionally, the half-life of the luciferase protein is short relative to other reporter-gene products (Wood, 1995). Whereas reporters with long half-lives potentially allow for increased signal due to accumulation of reporter-gene product, once accumulated in the cell, dynamic changes in reporter-gene expression may be difficult to detect(Fan and Wood, 2007; Almond et al., 2004). It has been shown that wild-type P. pyralis luciferase has a half-life of approximately […] hours in mammalian cells (Thompson et al., 1991). Firefly luciferase reporter-gene assays are also generally considered one of the most sensitive assay types (Wood, 1995; Wood, 1998). Although light produced in a bioluminescence reaction is of lower intensity than that produced during fluorescence emission, this is offset by little to no background light inherent to luminescent assays. Thus the luciferase reporter can be expressed at much lower levels than fluorescent proteins while still providing robust signal. # However, it was initially observed, in 1991, by Thompson et al., that compounds that resemble the substrates of firefly luciferase (FLuc) can act as competitive inhibitors of the enzyme, and that these compounds, upon interaction with luciferase in the cell, can actually stabilize the protein and increase its half-life. Accumulated intracellular FLuc protein can be measured as an increase in luminescence signal, upon addition of detection reagents (which contain high concentrations of FLuc substrates) commonly used in high-throughput screening. In cell-based reporter gene assays that use FLuc as the reporter gene to quantitate the potential influence of a given compound against the target biology, this apparent increase in luminescence can mistakenly be interpreted as identification of a compound that is active against the target of interest. This is the case for the miR-21 FLuc reporter gene assay used to identify inhibitors of the miR-21 pathway (PubChem AID 2289) - compounds of interest will inhibit miR-21 biogenesis/expression or activity, and are identified by causing an increase in luminescence, due to increased FLuc translation. However, FLuc inhibitory compounds that stabilize the FLuc protein will give an identical read-out, making it difficult to distinguish compounds that are active against the target from those active against FLuc. Previous profiling work to determine the prevalence of compounds that affect FLuc enzymatic activity (PubChem AID 411) identified that ~3% of the MLSMR library (then at ~72K) inhibited FLuc. […] Since the MLSMR had grown to ~350K compounds, and since it was expected that a significant percentage of compounds found active in the miR-21 FLuc assay would be FLuc inhibitors, the library was screened for activity against FLuc using a biochemical assay of purified FLuc and KM concentrations of FLuc substrates (D-luciferin and ATP).
Luciferin 4-monooxygenase (Photinus pyralis), sequence (P08659 whole entry, looked up): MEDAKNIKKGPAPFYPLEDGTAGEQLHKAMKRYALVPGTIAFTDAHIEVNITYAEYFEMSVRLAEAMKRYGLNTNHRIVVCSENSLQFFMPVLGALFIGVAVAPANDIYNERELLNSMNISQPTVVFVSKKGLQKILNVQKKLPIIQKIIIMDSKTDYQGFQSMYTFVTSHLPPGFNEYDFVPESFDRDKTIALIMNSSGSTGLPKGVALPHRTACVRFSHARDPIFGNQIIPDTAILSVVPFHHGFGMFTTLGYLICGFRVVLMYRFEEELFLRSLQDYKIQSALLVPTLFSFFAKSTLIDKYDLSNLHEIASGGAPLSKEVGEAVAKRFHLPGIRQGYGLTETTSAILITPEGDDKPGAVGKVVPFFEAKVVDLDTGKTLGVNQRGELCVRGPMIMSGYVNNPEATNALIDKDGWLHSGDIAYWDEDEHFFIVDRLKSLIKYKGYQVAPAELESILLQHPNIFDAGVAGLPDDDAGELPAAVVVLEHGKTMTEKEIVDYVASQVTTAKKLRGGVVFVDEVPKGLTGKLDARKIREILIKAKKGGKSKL
NCGC Assay Protocol Summary: Reagents: 50mM Tris acetate, pH 7.5; 10mM Mg acetate; 10uM D-luciferin (Sigma #L9504); 10uM ATP; 0.01% Tween-20; 0.05% BSA; 10nM P. pyralis luciferase (Sigma #L9506) Control compounds used were two known firefly luciferase inhibitors (compounds (2) and (5) in Auld et al., 2010), and DMSO. […]
(qHTS replaces the single test concentration by a dilution series.)
In the case of `Cc1onc(-c2ccccc2)c1C(=O)NNC(=S)NC(=O)c1ccc(F)cc1`, the Potency result was “inactive”.

As to `COc1ccc(OC)c(CN2CCN(C(=O)CNC(=O)c3cc(C)cc(C)c3)CC2)c1`, the Potency result was “inactive”.

With `Cc1ccc(-c2cc(C(=O)Nc3nn[nH]n3)c3ccccc3n2)c(C)c1`, the Potency is 15.1 µM (active).

Turning to `CCOc1ccc(-n2c(SCC(N)=O)nnc2-c2ccco2)cc1`, the Potency entry was “inactive”.

With `CCn1c2c(c(=O)n3ncc(C(=O)N4CCN(c5ccccc5)CC4)c13)CN(Cc1ccc(OC)cc1)CC2`, the Potency result was “inactive”.

Consider `C/C(=C\C(=O)c1ccccc1)Nc1cccc(O)c1`, for which the Potency was 3.38 µM (active).

Consider `Cc1c(C(N)=O)sc2ncn(CCOc3ccccc3)c(=O)c12`, for which the Potency entry was “inactive”.

With `O=C(Nc1ccccn1)C1CCN(S(=O)(=O)c2ccccc2)CC1`, the Potency is 23.9 µM (active).

`COc1cc(OC)c(C(=O)OC(C)C(=O)Nc2cc(C(F)(F)F)ccc2Cl)cc1OC` (stereo unspecified): the Potency result is “inactive”.

Regarding `CCCCN(C)CCCNC(=O)c1cc(-c2cccs2)nc2ccccc12`, the Potency result is “inactive”.

Turning to `O=C(c1cc(-c2ccc(F)cc2)on1)N1CCN(c2ccc(F)cc2)CC1`, the Potency entry is “inactive”.

Take `CC(=O)c1ccc(NC(=O)c2nc3nc(C)cc(C(F)F)n3n2)cc1`: the Potency entry is “inactive”.

In the case of `Cc1ccc(NC(=O)CSCC(=O)Nc2sccc2C#N)cc1`, the Potency entry is “inactive”.

Consider `CC(Sc1nnc(-c2cccs2)n1C1CC1)C(=O)NCC1CCCO1` (stereo unspecified), for which the Potency result was “inactive”.

In the case of `O=C(Cc1c(F)cccc1Cl)Nc1ccc(-n2cnnn2)cc1`, the Potency entry was “inactive”.

For `COc1ccc(NC(=S)SC)cc1OC`, the Potency result is “inactive”.

For `Cc1c(C(=O)N(C)C)sc2c1c(=O)n(-c1ccc(F)cc1)c(=O)n2CC(=O)N(C)c1ccccc1`, the Potency result was “inactive”.

As to `COc1ccc2cc(CNc3ccc(OC)c(OC)c3)c(=O)n(CC(=O)Nc3ccccc3F)c2c1`, the Potency entry was “inactive”.

As to `O=C(N/N=C/c1ccc(OCC2COCCO2)cc1)c1ccc(Br)cc1` (stereo unspecified), the Potency result was “inactive”.

Consider `O=C(NCc1cn2ccsc2n1)Nc1cccc(Cl)c1`, for which the Potency entry was “inactive”.

Consider `CC(=O)Nc1ccc(SC[C@H](Cc2ccccc2)N2CC[C@@H](C)CCC2=O)cc1`, for which the Potency entry is “inactive”.

In the case of `Cc1ccc(NC(=O)CN2c3ccccc3S(=O)(=O)c3ccccc32)cc1F`, the Potency entry was “inactive”.

Turning to `S=c1[nH]nc(/C=C/c2ccccc2)o1`, the Potency is 26.9 µM (active).

As to `Nc1c(-c2ccc(F)cc2)cnn1C1CCS(=O)(=O)C1` (stereo unspecified), the Potency entry was “inactive”.

On to `CCCn1c(N)c(C(=O)CSc2nnc3n2CCCCC3)c(=O)[nH]c1=O`, for which the Potency result was “inactive”.

As to `Oc1oc(-c2ccccc2Br)nc1/C=N/c1ccccn1`, the Potency is 7.57 µM (active).

For the compound `CCOC(=O)c1cnc(SCC(=O)NCc2ccco2)nc1N`, the Potency entry was “inactive”.

In the case of `COc1ccc(OCCCn2c(C)nc3cc(C)c(C)cc32)cc1`, the Potency result was “inactive”.

For the compound `CCN(CCCNC(=O)c1c(C)oc2ncn(CC(C)C)c(=O)c12)Cc1ccccc1`, the Potency entry was “inactive”.

In the case of `O=C(CCc1nc2sc3c(c2c(=O)[nH]1)CCCC3)NCC(=O)Nc1ccccc1Br`, the Potency result was “inactive”.

Consider `Cc1ccc(S(=O)(=O)Nc2nc3ccccc3nc2N2CCc3ccccc3C2)cc1`, for which the Potency entry is “inactive”.

As for `CSc1nn(Cc2cccc(C)c2)c(N)c1S(=O)(=O)c1ccccc1`, the Potency entry is “inactive”.

As for `Cn1c(-c2ccc(C(F)(F)F)cc2)cc2onc(-c3ccccc3)c2c1=O`, the Potency was 0.536 µM (active).

With `Cc1cccc(-n2ncc(Cl)c(Cl)c2=O)c1`, the Potency entry is “inactive”.

Regarding `Cc1ccc(CN(C(=O)COc2ccc(Cl)cc2C)C2CCS(=O)(=O)C2)o1` (stereo unspecified), the Potency result is “inactive”.

For `CCOc1ccc(NC(=O)COC(=O)C2CCC(=O)N2)c([N+](=O)[O-])c1` (stereo unspecified), the Potency result was “inactive”.

For `COc1cc(SC)ccc1C(=O)Nc1cc(C)ccn1`, the Potency is 1.35 µM (active).

Consider `O=C(Nc1ccc(N2CCOCC2)cc1)c1ccc2c(c1)OCO2`, for which the Potency was 10.7 µM (active).

`CN(Cc1ccccc1)C(=O)c1cn(C)c2ccc(S(=O)(=O)N3CCCCC3)cc2c1=O`: the Potency entry was “inactive”.

On to `CCCOC(=O)c1c(NC(=O)c2cc3nc(-c4ccc(OC)cc4)cc(C(F)(F)F)n3n2)sc2c1CCCC2`, for which the Potency entry is “inactive”.

As for `Cc1cc(Nc2cccc(C(F)(F)F)c2)nc2ccc(NC(=O)c3ccc(=O)[nH]c3)cc12`, the Potency result was “inactive”.

As for `Nc1nc(SCC(=O)Nc2ccc(Cl)c([N+](=O)[O-])c2)n[nH]1`, the Potency result was “inactive”.

For the compound `Cn1nnc(NC(=S)NC(=O)c2ccccc2)n1`, the Potency entry was “inactive”.

As to `Cc1cccc(OCCCC(=O)Nc2sc3c(c2C(N)=O)CCC(C)C3)c1` (stereo unspecified), the Potency result was “inactive”.

Take `C[C@@H](NC(=O)[C@@H]1Cc2ccccc2CN1)C(=O)NC1CCCC1`: the Potency entry was “inactive”.

As to `c1ccc(CNc2ncnc3[nH]ncc23)cc1`, the Potency entry was “inactive”.

As to `C[C@H](NC(=O)c1ccccc1Cl)C(=O)OCC(=O)N1CCN(c2ccccc2)CC1`, the Potency result is “inactive”.

For `Cc1nnc(NC(=O)C(c2ccccc2)c2ccccc2)s1`, the Potency entry was “inactive”.

Take `Cc1ccc(-n2c(SCC(=O)N3CCC(C(=O)O)CC3)nc3ccccc3c2=O)cc1C`: the Potency was 13.5 µM (active).

For `COc1ccccc1CN(C)C(=O)c1cc2ccccc2o1`, the Potency result was “inactive”.

For the compound `COc1cccc(/C=C/C(=O)Nc2ccc3c(c2)OCCO3)c1`, the Potency is 0.757 µM (active).
